Results taken from PubChem BioAssay.
“And” between values parts separate entries of the source, which are not always exact repeats. Equal values may be shown once. Inconclusive results are not listed. The source made the active and inactive calls.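 Rule for the calls, unless noted: active = normalized viability below 100% at a tested concentration; inactive = the rest.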

Legend:
[1] = viability loss in pontine glioma line – cell-based, SU-DIPG-XXV, MIPE5.0, CellTiter-Glo, qHTS, dose response (AID 1347065; cut-off not given, nearly all actives have AC50 up to about 26 µM;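 note: cells exposed to compound for 48 hours before ATP readout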); settings: CellTiter-Glo ATP luminescence
[2] = growth inhibition of DIPG cells – cell-based, MIPE4.0 library, CellTiter-Glo luminescence, qHTS (AID 1347066; cut-off not given, nearly all actives have AC50 up to about 30 µM;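 note: cells exposed to compound for 48 hours before readout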); settings: SU-DIPG-VI viability, CellTiter-Glo ATP luminescence
[3] = JHH-DIPG-1 glioma cell viability, MIPE5.0 library, CellTiter-Glo luminescence, qHTS (AID 1347067; cut-off not given, nearly all actives have AC50 up to about 26 µM;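 note: cells exposed to compound for 48 hours before readout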); settings: JHH-DIPG-1 glioma viability, CellTiter-Glo ATP luminescence
[4] = growth inhibition of DIPG cells – cell-based, MIPE5.0 library, qHTS (AID 1347068; cut-off not given, nearly all actives have IC50 up to about 30 µM); settings: SU-DIPG-XXV viability
[5] = blockers of cellular phospholipid synthesis – cell-based, LOPAC library, screen 4, primary screen (AID 1347384; call rule not given here); settings: animal cells, phospholipid biosynthesis inhibition screen; at 10 µM
[6] = target: NAD(+) hydrolase SARM1 (Homo sapiens) (UniProt Q6SZW1); assay: blocking NAD cleavage by SARM1 SAM-TIR – cell lysate, NAD-Glo luminescence (AID 1508614;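 active = compound whose remaining NAD level is above about 45 nM, limit read from the data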;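 note: higher remaining NAD means stronger inhibition of SARM1 NADase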); settings: SAM-TIR HEK293T lysate NADase, at 1 µM, stronger effect = higher value
Sequence of NAD(+) hydrolase SARM1 (Homo sapiens) (Q6SZW1 whole entry, looked up): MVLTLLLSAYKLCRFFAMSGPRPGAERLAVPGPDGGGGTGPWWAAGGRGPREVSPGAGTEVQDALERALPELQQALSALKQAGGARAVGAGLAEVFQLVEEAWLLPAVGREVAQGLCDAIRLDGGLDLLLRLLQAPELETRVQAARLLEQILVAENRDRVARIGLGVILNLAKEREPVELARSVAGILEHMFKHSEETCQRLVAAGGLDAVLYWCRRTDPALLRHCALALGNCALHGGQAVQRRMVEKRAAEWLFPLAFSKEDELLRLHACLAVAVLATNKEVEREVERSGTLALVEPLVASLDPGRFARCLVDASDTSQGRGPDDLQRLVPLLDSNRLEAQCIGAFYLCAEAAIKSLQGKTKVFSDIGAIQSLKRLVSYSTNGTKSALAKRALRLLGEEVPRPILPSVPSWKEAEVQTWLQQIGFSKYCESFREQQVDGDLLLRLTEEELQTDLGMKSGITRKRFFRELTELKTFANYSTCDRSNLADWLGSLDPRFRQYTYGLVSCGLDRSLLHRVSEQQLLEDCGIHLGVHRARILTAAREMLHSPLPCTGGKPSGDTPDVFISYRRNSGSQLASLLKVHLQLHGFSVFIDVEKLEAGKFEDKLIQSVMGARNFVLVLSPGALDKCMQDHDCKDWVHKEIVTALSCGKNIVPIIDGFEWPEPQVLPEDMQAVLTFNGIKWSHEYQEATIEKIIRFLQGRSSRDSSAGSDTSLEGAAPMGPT

[7] = growth inhibition, single agent or in combination, cell-based, chromothripsis tumors, cisplatin or BGB combos (AID 1671449; in the data active = inhibition above about 80%;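 note: cells exposed for 96 hours; 0% = vehicle DMSO and 100% = killing by high DMSO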); settings: LFS_MB_P medulloblastoma cells
[8] = growth inhibition, single agent and combos, cell-based, chromothripsis tumors, cisplatin or BGB combos (AID 1671450; in the data active = inhibition above about 80%;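 note: cells exposed to compound for four days; 0% = vehicle DMSO and 100% = cell killing by high DMSO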); settings: HDN33 neuroblastoma cells, stronger effect = higher value
[9] = growth inhibition, single agents and combos, ICB984, cell-based, cisplatin or BGB combos, synergistic combos for chromothripsis tumors (AID 1671451; call rule not given here;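 note: cells exposed for 96 hours before readout; 0% = vehicle DMSO and 100% = killing by high DMSO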); settings: ICB984 medulloblastoma cells, drug combinations, stronger effect = higher value
[10] = growth inhibition, single agents and combos, LFS_MB_1R, cell-based, cisplatin or BGB combos, synergistic combos for chromothripsis tumors (AID 1671452; in the data active = inhibition above about 80%;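 note: cells exposed for 96 hours before readout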); settings: LFS_MB_1R medulloblastoma cells, stronger effect = higher value
[11] = growth inhibition, single agents and combos, HTB85, cell-based, BGB or cisplatin IC20 combos, synergistic combos for chromothripsis tumors (AID 1671453; in the data active = inhibition above about 80%;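 note: cells exposed for 96 hours before readout; 0% = vehicle DMSO and 100% = high DMSO killing control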); settings: HTB85 osteosarcoma cells, drug combinations, stronger effect = higher value
[12] = growth inhibition, single agents and combos, CRL2098, cell-based, BGB or cisplatin IC20 combos, synergistic combos for chromothripsis tumors (AID 1671454; in the data active = inhibition above about 80%;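 note: cells exposed for 96 h before readout; 0% = vehicle DMSO and 100% = killing by high DMSO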); settings: CRL2098 osteosarcoma cells, drug combinations, stronger effect = higher value
[13] = growth inhibition, single agents and combos, HD-MB03, cell-based, BGB or cisplatin IC20 combos, synergistic combos for chromothripsis tumors (AID 1671455; in the data active = inhibition above about 83%;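 note: 0% = vehicle DMSO and 100% = high DMSO as cytotoxic control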); settings: HD-MB03 medulloblastoma cells, stronger effect = higher value
[14] = MELAS cybrid and Rieske KO viability enhancers – cell-based, MELAS cybrids, Rieske KO mouse fibroblasts, CellTiter-Glo, primary screen (AID 1508586;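 active = mean z-score across replicates of 1.96 or higher in either the MELAS or the Rieske mutant cell line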;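 note: z relative to plate mean and SD of compound and empty wells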); settings: low glucose
[15] = target: Mitogen-activated protein kinase 7 (Homo sapiens) (UniProt Q13164); assay: Gal4-ERK5 driven luciferase induction – cell-based, HTS, primary screen (AID 1508626;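 active = luciferase signal above three times the same-plate solvent-only control wells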;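 note: luciferase driven by Gal4-ERK5 fusion binding five Gal4 sites before minimal TATA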); settings: HeLa Gal4-ERK5 transactivation, 18 h, at 5 µM, stronger effect = higher value
Sequence of Mitogen-activated protein kinase 7 (Homo sapiens) (Q13164 whole entry, looked up, the tested form may be a part): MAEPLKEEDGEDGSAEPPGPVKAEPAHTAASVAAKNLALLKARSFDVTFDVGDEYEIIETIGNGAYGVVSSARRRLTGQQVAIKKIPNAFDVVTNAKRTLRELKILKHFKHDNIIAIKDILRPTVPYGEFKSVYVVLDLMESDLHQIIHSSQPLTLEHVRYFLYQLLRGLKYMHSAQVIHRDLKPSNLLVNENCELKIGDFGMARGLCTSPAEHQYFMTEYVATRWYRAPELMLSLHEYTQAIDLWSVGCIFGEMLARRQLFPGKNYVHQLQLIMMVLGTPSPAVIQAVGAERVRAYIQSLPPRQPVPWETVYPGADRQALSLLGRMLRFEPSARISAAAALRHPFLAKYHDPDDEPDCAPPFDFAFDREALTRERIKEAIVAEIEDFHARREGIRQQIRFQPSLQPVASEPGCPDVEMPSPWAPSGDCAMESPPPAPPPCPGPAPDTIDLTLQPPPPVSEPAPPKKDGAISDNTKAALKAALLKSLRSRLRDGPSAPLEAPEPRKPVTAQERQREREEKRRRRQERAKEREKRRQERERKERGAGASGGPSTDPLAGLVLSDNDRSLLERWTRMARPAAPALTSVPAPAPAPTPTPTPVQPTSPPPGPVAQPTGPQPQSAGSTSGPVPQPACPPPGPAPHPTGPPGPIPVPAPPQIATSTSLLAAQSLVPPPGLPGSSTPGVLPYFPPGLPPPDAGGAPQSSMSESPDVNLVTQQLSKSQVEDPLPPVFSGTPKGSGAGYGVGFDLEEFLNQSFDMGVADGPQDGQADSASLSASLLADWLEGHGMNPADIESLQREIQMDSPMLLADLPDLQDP

[16] = galactose survival enhancers in mitochondrial complex I cybrids – cell-based, galactose medium, ATP luminescence, primary screen (AID 1645843;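 active = z-score of at least 1.8 in each of two replicates, scored against plate mean and spread of sample wells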;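 note: positive z means more ATP and so rescue of galactose-driven cybrid death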); settings: complex I mutant cybrid cells, 72 h, stronger effect = higher value
[17] = compounds altering HSF1 focus formation in cells – imaging, Selleck Cancer Library (AID 1347162; in the data active = plate-normalised HSF1 focus index below about 0.46); settings: human cells, HSF1 nuclear foci imaging, at 10 µM; SSMD: measured here: HSF1 foci SSMD mean; cell count: measured here: cell number; plate-normalised HSF1 focus index: stronger effect = lower value
[18] = drug combination growth inhibition, ovarian cancer – cell-based, oncology-focused library, rucaparib conditional, profiling panel (AID 1508598); settings: patient-derived ovarian cancer cells, CellTiter-Glo viability, 144 h, stronger effect = lower value
[19] = measured here: combination with BGB IC40, at 0.05 µM
[20] = MELAS cybrid survival, CellTiter-Glo 48 h, stronger effect = higher value
[21] = Rieske KO mouse fibroblast survival, CellTiter-Glo 72 h

With Nc1nc2c(ncn2COC(CO)CO)c(=O)[nH]1 the outcome [1] was “inactive”, the outcome [2] was “inactive” and the outcome [3] was “inactive”. For the same compound, the outcome [4] was “inactive”, the outcome [5] was “inactive” and the remaining NAD [6] was 10 nM (inactive). The inhibition ([7]; at 0.5 µM, stronger effect = higher value) was -14.4% (inactive), the inhibition ([7]; measured here: combination with BGB IC20, at 0.005 µM) was -4.12% and the inhibition ([7]; measured here: combination with BGB IC40, at 0.005 µM) was -22.8%. For the same compound, the inhibition [7, 19] was 1.72%, the inhibition ([7]; measured here: combination with cisplatin, at 0.5 µM, stronger effect = higher value) was -35.5% and the inhibition ([7]; measured here: combination with cisplatin, at 5 µM, stronger effect = higher value) was 126%. The inhibition ([8]; BGB combo, at 5 µM) was 30.5%, the inhibition ([8]; at 0.5 µM) was -5.69% (inactive) and the inhibition ([8]; cisplatin combo, at 5 µM) was 55%. For the same compound, the inhibition ([8]; measured here: with BGB IC20 combination, at 0.5 µM) was -10.7%, the inhibition ([8]; measured here: with cisplatin IC20 combination, at 0.5 µM) was 0.325% and the inhibition ([8]; single agent, at 5 µM) was 66%. For the same compound, the inhibition ([9]; BGB IC20 combo, at 0.005 µM) was -34.3%, the inhibition ([9]; BGB IC40 combo, at 0.005 µM) was -7.26% and the inhibition ([9]; BGB IC40 combo, at 0.05 µM) was 96.7%. For the same compound, the inhibition ([9]; at 0.5 µM) was -23.8% (inactive), the inhibition ([9]; cisplatin combo, at 0.05 µM) was 96.7% and the inhibition ([9]; cisplatin combo, at 0.5 µM) was -39.7%. For the same compound, the inhibition ([9]; cisplatin combo, at 5 µM) was -4.59%, the inhibition ([9]; measured here: 5 uM single agent, at 5 µM) was -6.09% and the inhibition ([10]; at 0.5 µM) was 26.9% (inactive). It also gave an inhibition [10, 19] of -58.1%, an inhibition ([10]; measured here: combination with cisplatin, at 0.5 µM) of 61.8% and an inhibition ([10]; measured here: combination with cisplatin, at 5 µM) of 106%. For the same compound, the inhibition ([11]; at 0.5 µM) was -13.4% (inactive), the inhibition ([11]; measured here: with BGB IC20, at 0.5 µM) was -37.4% and the inhibition ([11]; measured here: with BGB IC20, at 5 µM) was 32.5%. For the same compound, the inhibition ([11]; measured here: with cisplatin IC20, at 0.5 µM) was -11.6%, the inhibition ([11]; measured here: with cisplatin IC20, at 5 µM) was 68.7% and the inhibition ([11]; single agent, at 5 µM) was 71%. For the same compound, the inhibition ([12]; at 0.5 µM) was 2.15% (inactive), the inhibition ([12]; measured here: combination with BGB at IC20, at 0.5 µM) was 2.66% and the inhibition ([12]; measured here: combination with cisplatin at IC20, at 0.5 µM) was 0.146%. For the same compound, the inhibition ([13]; at 0.5 µM) was -7.18% (inactive), the inhibition ([13]; measured here: combo with BGB at IC20, at 0.5 µM) was -5.76% and the inhibition ([13]; measured here: combo with cisplatin at IC20, at 0.5 µM) was -11.1%.
For CCOC(=O)c1ncn2c1CN(C)C(=O)c1cc(F)ccc1-2, the outcome [1] was “inactive”, the outcome [2] was “inactive” and the outcome [3] was “inactive”. The outcome [4] was “inactive”, the outcome [5] was “inactive” and the z-score [14, 20] was 0.109 (inactive) and 0.0778 (inactive). For the same compound, the z-score [14, 21] was 0.977 and -0.775, the remaining NAD [6] was 10 nM (inactive) and the luciferase signal [15] was 60 AU (inactive).
For NC(CO)C(=O)NNCc1ccc(O)c(O)c1O (stereo not given), the outcome [1] was “inactive”, the outcome [2] was “inactive” and the outcome [3] was “inactive”. For the same compound, the outcome [4] was “inactive”, the outcome [5] was “inactive” and the z-score [14, 20] was -0.395 (inactive) and 0.597 (inactive) and -0.0244 (inactive). The z-score [14, 21] was 0.352 and -0.231 and -1.37, the remaining NAD [6] was 10 nM (inactive) and the luciferase signal [15] was 132 AU (inactive). The z-score [16] was -1.5 (inactive) and -0.255 (inactive).
In the case of NC(=O)c1ncn([C@@H]2O[C@H](CO)[C@@H](O)[C@H]2O)n1, the outcome [1] was “inactive”, the outcome [2] was “inactive” and the outcome [3] was “inactive”. The outcome [4] was “inactive”, the outcome [5] was “inactive” and the z-score [14, 20] was -1.67 (inactive) and -1.08 (inactive). The z-score [14, 21] was -1.02 and -1.08, the remaining NAD [6] was 10 nM (inactive) and the luciferase signal [15] was 36 AU (inactive). For the same compound, the z-score [16] was 0.88 (inactive) and 1.56 (inactive).
In the case of Nc1nnc(-c2cccc(Cl)c2Cl)c(N)n1, the outcome [1] was “inactive”, the outcome [2] was “inactive” and the outcome [3] was “inactive”. For the same compound, the outcome [4] was “inactive”, the outcome [5] was “inactive” and the z-score [14, 20] was 1.04 (inactive) and -0.0755 (inactive) and -0.75 (inactive). The z-score [14, 21] was -2.18 and 0.0455 and -0.484, the remaining NAD [6] was 10 nM (inactive) and the luciferase signal [15] was 44 AU (inactive). The z-score [16] was 0.675 (inactive) and 0.31 (inactive) and 0.775 (inactive).
For Cc1ccccc1N1C(=O)c2cc(S(N)(=O)=O)c(Cl)cc2NC1C (stereo not given), the outcome [1] was “inactive”, the outcome [2] was “inactive” and the outcome [3] was “inactive”. For the same compound, the outcome [4] was “inactive”, the outcome [5] was “inactive” and the z-score [14, 20] was -0.2 (inactive) and 0.948 (inactive). The z-score [14, 21] was 0.325 and -0.0446, the remaining NAD [6] was 10 nM (inactive) and the luciferase signal [15] was 64 AU (inactive). For the same compound, the z-score [16] was -0.04 (inactive).
With NS(=O)(=O)c1cc2c(cc1Cl)NC(C(Cl)Cl)NS2(=O)=O (stereo not given) the outcome [1] was “inactive”, the outcome [2] was “inactive” and the outcome [3] was “inactive”. For the same compound, the outcome [4] was “inactive”, the z-score [14, 20] was -0.307 (inactive) and 0.588 (inactive) and 0.372 (inactive) and the z-score [14, 21] was 0.662 and 0.211 and -0.506. The remaining NAD [6] was 10 nM (inactive), the luciferase signal [15] was 48 AU (inactive) and the z-score [16] was -0.19 (inactive).
For Cn1nnc2c(C(N)=O)ncn2c1=O, the outcome [1] was “inactive”, the outcome [2] was “inactive” and the outcome [3] was “inactive”. For the same compound, the outcome [4] was “inactive”, the SSMD [17] was 1.56 and the cell count [17] was 7070. The plate-normalised HSF1 focus index [17] was 1.09 (inactive), the z-score [14, 20] was -0.452 (inactive) and 0.68 (inactive) and -0.709 (inactive) and the z-score [14, 21] was 0.371 and -0.0371 and -0.913. For the same compound, the viability ([18]; at 0.000305 µM, OCI-C5x cells, with rucaparib 10 µM, 100% = cells with rucaparib alone) was 103% (inactive), the viability ([18]; at 0.000305 µM, OCI-C5x cells, without rucaparib) was 108% (inactive) and the viability ([18]; at 0.000305 µM, OCI-P5x cells, with rucaparib 20 µM, 100% = cells with rucaparib alone) was 91% (active). For the same compound, the viability ([18]; at 0.000305 µM, OCI-P5x cells, without rucaparib) was 88.3% (active), the viability ([18]; at 0.00122 µM, OCI-C5x cells, with rucaparib 10 µM, 100% = cells with rucaparib alone) was 103% (inactive) and the viability ([18]; at 0.00122 µM, OCI-C5x cells, without rucaparib) was 109% (inactive). The viability ([18]; at 0.00122 µM, OCI-P5x cells, with rucaparib 20 µM, 100% = cells with rucaparib alone) was 108% (inactive), the viability ([18]; at 0.00122 µM, OCI-P5x cells, without rucaparib) was 98.5% (active) and the viability ([18]; at 0.00488 µM, OCI-C5x cells, with rucaparib 10 µM, 100% = cells with rucaparib alone) was 113% (inactive). The viability ([18]; at 0.00488 µM, OCI-C5x cells, without rucaparib) was 110% (inactive), the viability ([18]; at 0.00488 µM, OCI-P5x cells, with rucaparib 20 µM, 100% = cells with rucaparib alone) was 110% (inactive) and the viability ([18]; at 0.00488 µM, OCI-P5x cells, without rucaparib) was 101% (inactive). The viability ([18]; at 0.0195 µM, OCI-C5x cells, with rucaparib 10 µM, 100% = cells with rucaparib alone) was 118% (inactive), the viability ([18]; at 0.0195 µM, OCI-C5x cells, without rucaparib) was 108% (inactive) and the viability ([18]; at 0.0195 µM, OCI-P5x cells, with rucaparib 20 µM, 100% = cells with rucaparib alone) was 106% (inactive). For the same compound, the viability ([18]; at 0.0195 µM, OCI-P5x cells, without rucaparib) was 106% (inactive), the viability ([18]; at 0.0781 µM, OCI-C5x cells, with rucaparib 10 µM, 100% = cells with rucaparib alone) was 102% (inactive) and the viability ([18]; at 0.0781 µM, OCI-C5x cells, without rucaparib) was 101% (inactive). The viability ([18]; at 0.0781 µM, OCI-P5x cells, with rucaparib 20 µM, 100% = cells with rucaparib alone) was 112% (inactive), the viability ([18]; at 0.0781 µM, OCI-P5x cells, without rucaparib) was 104% (inactive) and the viability ([18]; at 0.313 µM, OCI-C5x cells, with rucaparib 10 µM, 100% = cells with rucaparib alone) was 101% (inactive).
